Test results taken from PubChem BioAssay (NCI).
About 83,000 compounds went through this panel and 20% of them were active in at least one assay; those are over-represented in the sample as a whole.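 Plates (96-well) were seeded with cells, treated with compound at one concentration, and incubated for 48 hours before percent growth was determined.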 Values without a mark were called inactive. Activity calls are given as the source filed them. How the source made its calls: active means growth percent below 10; inactive means the rest.

How the values were obtained:
Assay in all cases: NCI-60 one-dose screen, 48 h (100 = growth as untreated, 0 = no growth, -100 = all killed)
Details in all cases: 10 µM
[1] = test system: SR leukemia
[2] = test system: RPMI-8226 leukemia
[3] = test system: OVCAR-8 ovarian
[4] = test system: OVCAR-5 ovarian
[5] = test system: OVCAR-4 ovarian
[6] = test system: SK-OV-3 ovarian
[7] = test system: IGROV1 ovarian
[8] = test system: OVCAR-3 ovarian
[9] = test system: HS 578T breast
[10] = test system: NCI/ADR-RES ovarian

SMILES | growth [1] | growth [2] | growth [3] | growth [4] | growth [5] | growth [6] | growth [7] | growth [8] | growth [9] | growth [10]
CC(=O)Nc1ccc(-c2cn(-c3cccc(C(=O)Nc4cccc(OC(F)(F)F)c4)c3)nn2)cn1 | 97.8% | 96% | 57.1% | 108% | 102% | 93.9% | 108% | 110% | 53.7% | 97.7%
O=C1CCC(N2Cc3c(NCc4ccc(-c5ccccc5)cc4)cccc3C2=O)C(=O)N1 (stereo not given) | 72.5% | 68.5% | 34.9% | 83.7% | 69.8% | 103% | 57.4% | 82.8% | 51.7% | 52.6%
COc1ccc2[nH]c(=O)c(CSc3cccc(N)c3)cc2c1 | 39.1% | 44.8% | 59.2% | 91.6% | 49.8% | 94.5% | 74.1% | 66.9% | 95% | 73%
COc1ccc2cc([C@H](C)C(=O)NCc3ccccc3)ccc2c1 | 29.8% | 25.1% | 32.7% | 53.8% | 53.5% | 40.6% | 46.9% | 19.9% | 16.8% | -10% (active)
CN(C(=O)c1ccc(C(F)(F)F)cc1C(F)(F)F)c1sc2c(c1C#N)CCC(=O)C2 | 1.6% (active) | 14.3% | 82.2% | 108% | 59.3% | 85.9% | 97.6% | 29.7% | 69.4% | 55%
Cc1cc(=O)oc2cc(OCCCCOc3ccc(/C=C/C(=O)Nc4ccccc4[N+](=O)[O-])cc3)ccc12 | 88% | 108% | 111% | 108% | 109% | 119% | 106% | 128% | 111% | 115%
CN1CCN(c2ccc(C(=O)/C=C/c3ccc(OC(F)F)cc3)cc2)CC1 | 6.8% (active) | 5.53% (active) | 44.8% | 80.3% | 59% | 76% | 27.5% | 38.4% | 63.8% | 54.7%
CC(=O)c1ccc(Nc2nc(SCCC(C)C)nc(-c3ccc(F)cc3)c2C#N)cc1 | 64.9% | 81.7% | 8.35% (active) | 53.4% | -6.74% (active) | 98.7% | 16% | 19% | 32% | 23.9%
COc1ccc(-c2cc(-c3cc(C(=O)c4ccccc4)n4ccc(C)cc34)nc(N)c2C#N)cc1 | 86.7% | 78.9% | 20.2% | 90% | 24.2% | 94.4% | 79.1% | 60.5% | 8.95% (active) | 43.6%
COc1ccc(NC(=O)CSc2nnc(-c3ccc4nc(-c5ccc(Cl)cc5)[nH]c4c3)o2)cc1 | 43.5% | 56.5% | 14.1% | 79.9% | -2.09% (active) | 101% | 78.4% | 55.3% | 35.2% | 81.3%
O=C(CSc1nnc(-c2ccc3nc(-c4ccc(Cl)cc4)[nH]c3c2)o1)Nc1ccc(Cl)cc1 | 3.21% (active) | 0.0065% (active) | -17.6% (active) | -10.2% (active) | -46.7% (active) | 21.6% | -18.8% (active) | -15.4% (active) | -32.5% (active) | 11.8%
O=C(NO)c1ccc(-c2nc3ccc4[nH]ncc4c3c3c2CCCC3)cc1 | -13.8% (active) | -9.23% (active) | -16.7% (active) | -1.66% (active) | -4.75% (active) | 21.1% | -18.9% (active) | -57% (active) | -29.8% (active) | -4.37% (active)
O=c1[nH]c2ccc(Cl)cc2cc1CSc1ccc(Nc2nccc(-c3ccc(Cl)cc3)n2)cc1 | 54.2% | 73% | -0.363% (active) | 81.3% | -59.9% (active) | 122% | 84.7% | -63.1% (active) | 56.8% | 50.2%
CCCn1c(O)c(N=Nc2nc(-c3cc4ccccc4oc3=O)cs2)c2cc(Br)ccc21 | 101% | 97.9% | 105% | 98.3% | 98.9% | 110% | 106% | 100% | 83.4% | 95.4%
O=C1CCC(N2Cc3cc(NC(=O)COc4ccccc4)ccc3C2=O)C(=O)N1 (stereo not given) | 73.1% | 65% | 47.8% | 83.3% | 72.2% | 99.2% | 45.8% | 85.8% | 36.3% | 37.8%
NS(=O)(=O)c1ccc(NC(=O)CSc2ccc(-c3ccc(Cl)cc3)nn2)c(Br)c1 | 66.4% | 72.5% | 3.04% (active) | 73.3% | 29.8% | 60.2% | 63.4% | 7.69% (active) | 4.72% (active) | 70%
O=c1c2ccccc2nc(COc2ccccc2)n1/N=C/c1ccc(F)cc1 | 78.2% | 71.7% | 94.4% | 94.2% | 76.9% | 114% | 105% | 114% | 90.5% | 90.8%
O=C(/C=C/Nc1ccc(F)cc1F)c1ccc2c(c1)Nc1ccccc1S2 | 31.7% | 78.2% | 64.6% | 86.8% | 68.2% | 95.2% | 77.9% | 100% | 63% | 57.1%
Cc1cc(=O)oc2cc(OCCCCOc3ccc(/C=C/C(=O)Nc4cccc(Cl)c4)cc3)ccc12 | 55.1% | 57.8% | 49.7% | 82.1% | -30.5% (active) | 119% | 103% | 27.6% | 29.5% | 45.7%
CCCSc1nc(NC2CC2)c(C#N)c(-c2ccc(OC)cc2)n1 | 98.4% | 96.6% | 69.2% | 105% | 84.5% | 115% | 108% | 93.5% | 105% | 68.7%
Nc1nnc(-c2c[nH]c3ncccc23)c(-c2c[nH]c3ccc(Br)cc23)n1 | 19.1% | 38.7% | 46.2% | 68.2% | 55.7% | 55.3% | 25.7% | 52.6% | 33.7% | 98.6%
COc1cc(/C=N/NC(=O)c2ccc3nc(-c4ccc(Cl)cc4)[nH]c3c2)cc(OC)c1OC | -6.5% (active) | -23.9% (active) | -62.7% (active) | 62.6% | -51.6% (active) | -25% (active) | 7.62% (active) | -90% (active) | -52.1% (active) | 75.7%
Oc1ccc(/C=C2\CCCc3cc4ccc(O)cc4[o+]c32)c(O)c1 | 15.3% | 50.6% | -56.9% (active) | 122% | 42.9% | 86.3% | 21.4% | -45.1% (active) | 52.3% | -24.7% (active)
O=C(CNc1nc(-c2ccccc2)cs1)Nc1cccc([N+](=O)[O-])c1 | 2.8% (active) | -18% (active) | -11.1% (active) | -92.8% (active) | -45.7% (active) | -22% (active) | -47.4% (active) | -44.6% (active) | -19.2% (active) | -61.4% (active)
Cc1ccc(-c2nc(Nc3ccccc3C(=O)O)c3ccccc3n2)cc1 | 18.6% | 17.1% | 30.5% | 65.9% | 21.8% | 31.3% | 31.1% | 6.01% (active) | -9.53% (active) | 5.16% (active)
